Rab9 promoter act = qHTS Assay for Rab9 Promoter Activators; Huh7 Rab9 promoter-luciferase reporter, luminescence, 24 h; Potency, µM (series often up to 9.22 µM), without a hit: at the top dose activation, negative = inhibition, actives largely listed as activators; 320,000 tested, 2.8% active; also: % of control where 0% means no effect; nearly all actives have a fitted effect of over 60% in size
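Steps: seed 1500 Huh7 Rab9-luc cells per well, rest 2 h at 37 °C; add compound in DMSO; incubate 24 h; add luciferase reagent, 10 min ambient; read luminescence.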
NPC1 prom act = qHTS Assay for NPC1 Promoter Activators | Huh7 NPC1 promoter luciferase reporter, 24 h | Potency, µM (series often up to 9.22 µM), for the others: at the highest dose activation, actives largely listed as activators | 320,000 tested, 2.4% active; also: % of control where 0% means no effect; nearly all actives have a fitted effect of over 60% in size
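Huh7 cells stably carrying NPC1 promoter–luciferase, plated in Opti-MEM with 10% FBS for 2 h, were exposed to compound in DMSO for 24 h at 37 °C; luciferase reagent was added for 10 min and luminescence read.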
SMN2 splice enh = qHTS Assay for Enhancers of SMN2 Splice Variant Expression; Potency, µM (titrated, usually from 46.1 µM), for the others: top-dose activity change, positive = activation, usual class: activators; 210,000 tested, 2.8% active; AID 1458, 2008; HEK293 SMN2-luciferase splicing reporter, luminescence, 30-36 h; also: % of control where 0% means no effect; nearly all actives have a fitted effect of over 55% in size
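HEK293 cells carry an SMN2 […]–luciferase reporter in which exon 7 inclusion puts luciferase in frame. Cells were plated 10-12 h before compound addition, then incubated 30-36 h at 37C. ONE-Glo luminescence was read; sodium butyrate at 4.5 mM final served as control.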
p53 reactivator = qHTS assay for re-activators of p53 using a Luc reporter. H1299 p53-A138V BP100-luciferase reporter, luminescence, 24 h. 320,000 tested, 0.063% active. Potency, µM (highest dose often 92.2 µM), for inactives: at the highest dose activity change, positive = activation, hits mostly activators; also: % of control where 0% means no effect; nearly all actives have a fitted effect of over 45% in size
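p53-null H1299 cells stably carrying temperature-sensitive p53-A138V and a BP100-luciferase reporter were pinned with compounds (4-point, 1:5 series) and held 24 hrs at 37 deg C. Luminescence was read 10 min after detection reagent.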
FLuc modulator = qHTS profiling assay for firefly luciferase inhibitor/activator using purifed enzyme and Km concentrations of substrates (counterscreen for miR-21 project); AID 588342, 2011; purified FLuc, Km substrates, luminescence inhibition; 360,000 tested, 6.9% active; Potency, µM (doses to about 57.5 µM), without a hit: at the top dose activity change, negative = inhibition, most hits filed as inhibitors; Luciferin 4-monooxygenase (Photinus pyralis), P08659;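 also: plate controls were vehicle for no effect and reference inhibitor for full effect; nearly all actives have a fitted effect of over 55% in size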
Target sequence (P08659 whole entry, looked up): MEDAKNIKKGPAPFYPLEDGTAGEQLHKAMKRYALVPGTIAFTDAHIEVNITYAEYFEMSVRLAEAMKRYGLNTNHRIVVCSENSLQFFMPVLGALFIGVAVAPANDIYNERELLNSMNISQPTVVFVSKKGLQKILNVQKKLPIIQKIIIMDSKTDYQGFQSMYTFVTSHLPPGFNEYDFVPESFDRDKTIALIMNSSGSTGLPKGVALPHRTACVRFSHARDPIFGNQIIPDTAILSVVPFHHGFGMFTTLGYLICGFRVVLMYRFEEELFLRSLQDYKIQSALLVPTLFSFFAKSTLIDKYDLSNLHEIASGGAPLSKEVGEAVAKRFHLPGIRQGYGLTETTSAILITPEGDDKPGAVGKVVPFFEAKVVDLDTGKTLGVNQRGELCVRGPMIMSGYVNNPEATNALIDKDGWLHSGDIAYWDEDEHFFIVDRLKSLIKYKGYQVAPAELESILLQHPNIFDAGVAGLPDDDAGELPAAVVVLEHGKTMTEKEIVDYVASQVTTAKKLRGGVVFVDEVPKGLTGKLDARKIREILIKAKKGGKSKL
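Purified P. pyralis luciferase, 10 nM final, with Km-level 10 uM D-luciferin and 10 uM ATP in 50 mM Tris acetate pH 7.5, 10 mM Mg acetate, 0.01% Tween-20, 0.05% BSA; 6-point qHTS titration about 60 µM downward; luminescence read.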
ELG1 genotoxic = qHTS screen for small molecules that induce genotoxicity in human embryonic kidney (HEK293T) cells expressing luciferase-tagged ELG1 | HEK293T ELG1-luciferase reporter, luminescence, 16 h | Potency, µM (doses to about 46 µM), for inactives: at the highest dose activity change, positive = activation, usual class: activators | 330,000 tested, 1.3% active | AID 504466, 2011; also: % of control where 0% means no effect; nearly all actives have a fitted effect of over 60% in size
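DMSO vehicle served as control against compound-treated ELG1-luciferase HEK293T cells; exposure lasted 16 hr at 37 °C and 5% CO2, followed by ONE-Glo luminescence detection after 30 min.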
The depositor's hits bear a star; [ ] = another dose, or the depositor's remark. Hits are enriched below; roughly 7.3% of the tested compounds scored in any of these assays. Calls follow the shape of the dose curve; as a rule, active = well fitted curve in the direction sought with a large enough effect; inconclusive = small, poorly fitted or top-dose-only effect, or another doubt; inactive = no such curve, though single readings can be large; an effect the other way counts as inactive or inconclusive. Potency is read from the fitted curve at half-maximal effect.

What do the screens show for `O=C1N/C(=C/c2ccc(N3CCOCC3)o2)C(=O)N1c1cccc(Cl)c1`?
Rab9 promoter act: inconclusive; NPC1 prom act: 14%; SMN2 splice enh: -2%; p53 reactivator: -11%; FLuc modulator: 21µM*; ELG1 genotoxic: 10%

Results for CCCCc1nn2c(=O)cc(COC(=O)c3ccc(NC(=O)CCc4ccccc4)cc3)nc2s1 ?
FLuc modulator: -4%

What do the screens show for `CCN(C(=O)CSc1nc(-c2ccccc2)no1)c1cccc(C)c1`?
SMN2 splice enh: -8%; FLuc modulator: -2%

What do the screens show for `O=C(/C=C/c1ccc(Cl)cc1Cl)n1cccn1`?
Rab9 promoter act: -1%; NPC1 prom act: -1%; SMN2 splice enh: 15%; p53 reactivator: 5%; FLuc modulator: 3.8µM*; ELG1 genotoxic: 16%

How did NC(=O)C1CCCN(S(=O)(=O)c2ccc3ccccc3c2)C1 (configuration not stated) do in these assays?
Rab9 promoter act: -2%; NPC1 prom act: -1%; FLuc modulator: 1%; ELG1 genotoxic: 1%

Results for COC(=O)CC1C2(C)CC34OC5(C)O[C@@]6(C7/C(=C(/OC)C(C)C)C(=O)OC(c8ccoc8)[C@@]7(C)C(OC(=O)C(C)C)C(OC)[C@]6(O5)[C@@]13C)C(OC)[C@]4(OC)C2OC(C)=O (some centres not stated) ?
SMN2 splice enh: -8%

Results for Oc1cccc(Nc2ncnc3ccccc23)c1 ?
Rab9 promoter act: 3%; NPC1 prom act: 7%; SMN2 splice enh: 9%; p53 reactivator: 29%; FLuc modulator: inconclusive; ELG1 genotoxic: 15%

Results for CC(C)COc1cccc(C(=O)Nc2ccc(-c3nc4ncccc4o3)cc2)c1 ?
SMN2 splice enh: 0%; FLuc modulator: -1%

What do the screens show for `O=C(/C=C/Nc1ccc(Br)cc1F)c1ccco1`?
Rab9 promoter act: 0.71µM*; NPC1 prom act: 1.1µM*; SMN2 splice enh: 1.1µM*; p53 reactivator: -6%; FLuc modulator: 0.24µM*; ELG1 genotoxic: 0.33µM*

How did CC1(C)CC(=O)/C(=N/Nc2ccc(Cl)cc2)CO1 do in these assays?
Rab9 promoter act: 1.8µM*; NPC1 prom act: 1.8µM*; p53 reactivator: 20%; FLuc modulator: 6.7µM*; ELG1 genotoxic: inconclusive

Results for COc1ccccc1C(=O)Nc1nc2cc3c(cc2s1)OCCO3 ?
Rab9 promoter act: 0.71µM*; NPC1 prom act: inconclusive; p53 reactivator: 13%; FLuc modulator: 0.67µM*; ELG1 genotoxic: 2.1µM*

What do the screens show for `COC(=O)c1sc(NC(=O)c2ccc(Cn3cc(Cl)cn3)o2)c(C#N)c1C`?
Rab9 promoter act: -1%; NPC1 prom act: 1%; SMN2 splice enh: -14%; p53 reactivator: -5%; FLuc modulator: 21µM*; ELG1 genotoxic: -14%

Results for CC(C)(C)C(=O)Nc1cccc(-c2cn3cccnc3n2)c1 ?
FLuc modulator: -3%

Results for O=C(CCl)Nc1cn(-c2ccccc2)nc1-c1ccccc1 ?
Rab9 promoter act: 5%; NPC1 prom act: -4%; SMN2 splice enh: 23%; p53 reactivator: -12%; FLuc modulator: -17%; ELG1 genotoxic: 0%

Results for O=C(NCCN1CCOCC1)c1cc(-c2ccccc2)on1 ?
Rab9 promoter act: 20%; NPC1 prom act: 14%; SMN2 splice enh: -3%; p53 reactivator: 20%; FLuc modulator: -3%; ELG1 genotoxic: 18µM*

What do the screens show for `CC(=O)NNC(=O)c1sc(=S)n2c1[nH]c(=O)c1sccc12`?
Rab9 promoter act: -4%; NPC1 prom act: -4%; SMN2 splice enh: 4%; p53 reactivator: 1%; FLuc modulator: 19µM*; ELG1 genotoxic: -1%

Results for COC(=O)C1CCN(C(=O)/C=C/c2ccc3c(c2)OCO3)CC1 ?
Rab9 promoter act: 1.3µM*; NPC1 prom act: 0.79µM*; p53 reactivator: -13%; FLuc modulator: inconclusive; ELG1 genotoxic: inconclusive

How did O=C(O)c1ccc2nc3c(nc2c1)-c1ccccc1C3=O do in these assays?
Rab9 promoter act: inconclusive; NPC1 prom act: 14%; SMN2 splice enh: 8%; p53 reactivator: -2%; FLuc modulator: 15µM*; ELG1 genotoxic: 3%

Results for CCC1(c2ccc(Cl)cc2)NC(=S)N(c2ccc(C)c(C)c2)N1 (configuration not stated) ?
Rab9 promoter act: 3%; NPC1 prom act: 13%; p53 reactivator: 5%; FLuc modulator: -15%; ELG1 genotoxic: -5%

What do the screens show for `CC1CCN(C(=O)CN2CCSc3ccccc32)CC1`?
FLuc modulator: -2%

How did COc1ccccc1N1CCN(S(=O)(=O)CCNC(=O)Cc2ccc(Cl)cc2)CC1 do in these assays?
FLuc modulator: 1%

How did COc1cccc2cc(C(=O)Nc3ccc(CC(=O)O)cc3)c(=O)oc12 do in these assays?
SMN2 splice enh: -17%; FLuc modulator: 1.5µM*

How did C/C=C/C(=O)Nc1cccc(C2=NOC3(C2)C[C@@H](C(N)=O)N(C(=O)/C(C)=C/C)C3)c1 (some centres not stated) do in these assays?
Rab9 promoter act: -5%; NPC1 prom act: -5%; p53 reactivator: 1%; FLuc modulator: -3%; ELG1 genotoxic: 5%

What do the screens show for `CCCN(CCC)CCNC(=O)Cn1ncc2c([nH]c3ccc(C)cc32)c1=O`?
FLuc modulator: 0%

Results for CCCCC(=O)Nc1ccc(C(=O)OC2CCCCC2)cc1 ?
Rab9 promoter act: 4%; NPC1 prom act: -3%; SMN2 splice enh: 18%; p53 reactivator: 12%; FLuc modulator: inconclusive; ELG1 genotoxic: 0%

Results for CCOC(=O)CNc1c(-c2ccccc2)nc2ccc(Cl)cn12 ?
Rab9 promoter act: 23%; NPC1 prom act: 28%; SMN2 splice enh: 0%; p53 reactivator: 11%; FLuc modulator: 9.5µM*; ELG1 genotoxic: 9%

Results for Cc1ccc(NC(=S)c2ccncc2)cc1 ?
Rab9 promoter act: -1%; NPC1 prom act: 4%; p53 reactivator: 4%; FLuc modulator: inconclusive; ELG1 genotoxic: -1%[9.26 µM]

Results for O=C(/C=C/Nc1ccccc1O)c1ccco1 ?
Rab9 promoter act: inconclusive; NPC1 prom act: 1%; p53 reactivator: inconclusive; FLuc modulator: 2.4µM*; ELG1 genotoxic: 21µM*

Compound activity (PubChem)
